Test results published in PMC6689086.

Assays:
[1] = target: ATP-dependent molecular chaperone HSC82 (UniProt P15108); experiment: mass-spectrometry hit list; affinity purification or IP with mass spectrometry
[2] = target: Heat shock protein SSA1 (UniProt P10591); experiment: as above
Sequence of Heat shock protein SSA1 (P10591 whole entry): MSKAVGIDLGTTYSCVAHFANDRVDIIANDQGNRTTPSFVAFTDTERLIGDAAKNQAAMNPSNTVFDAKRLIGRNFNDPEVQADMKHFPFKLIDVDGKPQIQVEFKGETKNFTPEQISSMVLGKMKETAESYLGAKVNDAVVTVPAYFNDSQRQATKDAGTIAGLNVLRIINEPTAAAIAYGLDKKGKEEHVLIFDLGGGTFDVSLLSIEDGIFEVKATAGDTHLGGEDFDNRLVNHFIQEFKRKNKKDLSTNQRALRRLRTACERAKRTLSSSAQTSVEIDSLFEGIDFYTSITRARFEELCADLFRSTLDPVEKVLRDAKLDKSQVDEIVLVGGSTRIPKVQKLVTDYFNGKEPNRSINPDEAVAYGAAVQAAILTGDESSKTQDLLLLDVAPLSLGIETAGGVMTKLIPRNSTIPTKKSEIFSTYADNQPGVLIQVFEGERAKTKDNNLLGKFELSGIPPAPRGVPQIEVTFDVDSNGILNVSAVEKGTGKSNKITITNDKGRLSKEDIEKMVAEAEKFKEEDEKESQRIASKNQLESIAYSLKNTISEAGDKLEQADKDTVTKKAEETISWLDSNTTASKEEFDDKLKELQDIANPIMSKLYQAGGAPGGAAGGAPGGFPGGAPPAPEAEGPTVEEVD

Sequence of Heat shock protein SSA1, P10591 (P10591 whole entry): as above
Sequence of ATP-dependent molecular chaperone HSC82 (P15108 whole entry): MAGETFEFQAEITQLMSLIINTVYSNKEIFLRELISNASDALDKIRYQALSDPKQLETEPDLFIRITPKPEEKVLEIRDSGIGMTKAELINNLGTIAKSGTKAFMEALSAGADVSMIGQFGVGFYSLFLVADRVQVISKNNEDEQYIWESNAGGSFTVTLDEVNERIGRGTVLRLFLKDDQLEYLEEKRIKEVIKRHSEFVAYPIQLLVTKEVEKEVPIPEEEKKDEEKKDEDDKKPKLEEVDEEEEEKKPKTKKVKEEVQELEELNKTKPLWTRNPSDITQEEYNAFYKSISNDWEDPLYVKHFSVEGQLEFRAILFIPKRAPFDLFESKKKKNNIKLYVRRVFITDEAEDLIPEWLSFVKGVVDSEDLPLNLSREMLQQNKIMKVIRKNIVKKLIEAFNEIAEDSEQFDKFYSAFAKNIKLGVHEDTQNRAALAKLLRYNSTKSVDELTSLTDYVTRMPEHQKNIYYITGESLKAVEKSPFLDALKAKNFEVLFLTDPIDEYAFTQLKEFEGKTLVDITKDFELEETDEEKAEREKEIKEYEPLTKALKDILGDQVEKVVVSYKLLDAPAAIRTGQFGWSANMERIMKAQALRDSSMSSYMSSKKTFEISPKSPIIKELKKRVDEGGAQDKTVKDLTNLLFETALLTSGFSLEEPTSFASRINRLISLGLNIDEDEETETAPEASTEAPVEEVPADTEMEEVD

Row | Substance | listed as a hit [1] | listed as a hit [2]
1 | Heat shock protein SSA1, P10591 | yes | –
2 | ATP-dependent molecular chaperone HSP82, P02829 | – | yes
